PubChem BioAssay AID504690 (Sanford-Burnham Center for Chemical Genomics, 2011)
Among all 350,000 compounds or so, about 2,700 (0.77%) were called active.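 The calls were made as follows: active = inhibition reaching at least a set limit at 20 µM in the primary screen (cut at about 59% in these data); inactive = the rest.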 Many of the other results were omitted from the sample, so actives are more common in it than they were.

test system: glucose-6-phosphate dehydrogenase-6-phosphogluconolactonase (Plasmodium falciparum 3D7); experiment: inhibition of malaria parasite G6PD (PfGluPho) – biochemical, fluorescence intensity, uHTS, primary screen (AID 504690); settings: PfGluPho enzyme, NADPH resazurin-diaphorase fluorescence; at 20 µM; active compounds read high;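 also: 0% = DMSO wells with substrate and 100% = DMSO wells lacking glucose-6-phosphate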

SMILES	inhibition
O=C(NCC(c1cccnc1)N1CCN(c2ccccc2)CC1)Oc1ccccc1 (stereo not given)	7.5% (inactive)
O=C1NC(=O)N(c2ccccc2)C(=O)/C1=C/c1ccc([N+](=O)[O-])s1	64.8% (active)
CCOP(=S)(OCC)SCOC(=O)NCC(=O)OC	-4.03% (inactive)
O=C(CN1CCCCC1)Nc1ccc(Br)cc1C(=O)c1ccccc1Cl	0.87% (inactive)
N#Cc1ccc(Cn2cc(C(=O)c3ccco3)c3ccccc32)cc1	4.04% (inactive)
Nc1ccc(C(=O)N/N=C2/CN3CCC2CC3)cc1	-10.7% (inactive)
COc1cccc(N2C(=O)NC(=O)/C(=C\c3ccc([N+](=O)[O-])s3)C2=O)c1	56% (inactive)
Nc1ccc(Cc2ccc(N)c(Cl)c2)cc1Cl	-5.41% (inactive)
CCC1(C)CC(CCNCc2ccc(N(C)C)cc2)(c2ccc(F)cc2)CCO1 (stereo not given)	-7.55% (inactive)
CN1CCN(c2cc(N3CCNCC3)ccc2[N+](=O)[O-])CC1	1.22% (inactive)
COc1ccccc1C1=NCc2nnc(CSC)n2-c2ccc(Cl)cc21	-31.3% (inactive)
COc1ccc(N2C(=O)/C(=C/c3ccco3)C(=O)NC2=S)cc1	23.2% (inactive)
Cc1cc(C)c2c(c1)NP(=S)(c1ccccc1)N2 (stereo not given)	63.6% (active)
CCOP(=O)(OCC)C(NC(=O)c1ccc(C)cc1)C(Cl)(Cl)Cl (stereo not given)	1.69% (inactive)
C[C@@]1([C@@H](NP(=O)(c2ccccc2)c2ccccc2)c2ccccc2)C[C@H]1CCO	-0.29% (inactive)
COc1cccc(-c2nc3ccc(N4CCN(C)CC4)cc3[nH]2)c1	64.4% (active)
C=CCn1c(O)c(/C=N/N2CCOCC2)c(=O)[nH]c1=S	-2.25% (inactive)
O=C1NC(=O)N(Cc2ccco2)C(=O)/C1=C\c1ccc(-c2ccc(F)cc2)o1	72% (active)
COC(=O)N(c1ccc(OC)cc1)P1(=S)OCCC(C)O1 (stereo not given)	81.9% (active)
CC(=O)OC1C2(CC3N4C(=O)C5(CO)SSC4(CC31O)C(=O)N5C)OC(C)C(C)(C)C2=O (stereo not given)	19.4% (inactive)
O=C1NC(=O)N(c2ccc(F)cc2)C(=O)/C1=C/c1ccc2c(c1)CCCN2Cc1ccccc1	18.3% (inactive)
CCOP(=S)(OCC)C(O)CCCCCn1c(=O)c(F)cn(C2CCCO2)c1=O (stereo not given)	11.4% (inactive)
COc1ccc2c(c1)NP(=S)(c1ccccc1)N2 (stereo not given)	46.5% (inactive)
c1ccc(C(CN2CCCCC2)c2ccccc2)cc1	-1.44% (inactive)
CCOCCc1c(O)[nH]c(=S)[nH]c1=O	21.3% (inactive)
C[C@]12CCCCC1=CC(=O)C1C2CC[C@@]2(C)C1C[C@@H](F)[C@@H]2O (stereo not given in full)	-7.47% (inactive)
COC(=O)C1=C(c2cccc(OCc3ccccc3)c2)C[C@@H]2CC[C@H]1N2C(=O)NCc1ccc(Br)cc1	9.43% (inactive)
O=C1NC(=O)N(CCc2ccc(F)cc2)C(=O)/C1=C/C=C/c1ccccc1	4.03% (inactive)
O=C(CSC1c2ccccc2-c2ccccc21)N/N=C/c1ccccc1	62.4% (active)
C/C=C/CC1(CC)C(=O)NC(=S)NC1=O	-4.76% (inactive)
